Compound activity from PubChem.
Sampled rows, rich in hits. Any-hit rate of the full collection: about 8.9%.
D1 mod: allosteric modulators of human D1 dopamine receptor; P21728; B-score at 10 µM; actives 5.9% (n = 58,000); AID 641; HEK293 D1, CRE-luciferase, dopamine EC30 potentiation; actives deviate in either direction;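 active means luminescence count or its row- and column-corrected plate score outside the 99.7% band of the plate's sample wells, on either side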
M1 antag: blocks the rat M1 muscarinic receptor response to acetylcholine. P08482. CHO-M1 cells, Fluo-4 calcium, ACh EC80 antagonist mode; stronger effect = lower value. B-score at 10 µM. actives 3.4% (n = 64,000). AID 628;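 active means calcium fluorescence response, raw or row-and-column corrected B-score, differing from the plate sample mean either way at a set confidence level, mostly lower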
WNV protease inh: blocks West Nile virus NS2B-NS3 protease activity; AID 577; actives 0.18% (n = 65,000); P06935; WNV NS2B-NS3 protease, fluorogenic substrate Ex360/Em465; stronger effect = lower value; z-score (concentration not given with the values); in the data active means z-score below about -3
Target sequence (P06935 1371-1501 limits assumed): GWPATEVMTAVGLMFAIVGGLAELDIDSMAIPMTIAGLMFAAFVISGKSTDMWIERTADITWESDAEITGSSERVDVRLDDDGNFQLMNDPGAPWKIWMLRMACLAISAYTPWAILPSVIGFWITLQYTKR
Target sequence (P06935 1502-1679 limits assumed): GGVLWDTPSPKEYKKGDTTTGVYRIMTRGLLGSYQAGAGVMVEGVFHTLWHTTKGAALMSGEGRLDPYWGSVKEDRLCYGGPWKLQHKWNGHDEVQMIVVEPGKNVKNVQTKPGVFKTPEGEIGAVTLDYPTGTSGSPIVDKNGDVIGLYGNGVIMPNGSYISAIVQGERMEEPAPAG
M1 ag: M1 muscarinic receptor agonism; CHO-M1 cells, Fluo-4 calcium fluorescence, agonist mode; stronger effect = higher value; B-score at 10 µM; actives 3% (n = 64,000); AID 626;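 active means fluorescence rise, raw or as B-score row- and column-corrected plate score, outside the 99.7% band of its plate's samples, either direction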
Htt clearance: compounds clearing mutant huntingtin protein; actives 0.42% (n = 47,000); inhibition, % at 1.5 µM; AID 853; HeLa Exon1htt(103Q)mCFP, aggregate imaging; zero = plate's median compound well;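 active means inhibition of aggregate fluorescence above about 70%, also judged a hit by eye on the cell image, limit read from the data, passing the limit was not always enough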;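 further: cells exposed to compound for three days before fixation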
Numbers stand for hits.

For CCOC(=O)C(C)n1ncn2cccc2c1=O (stereo not given) the results were WNV protease inh inactive.
For Cc1ccsc1-c1nc(CSCC(=O)NCc2ccc3c(c2)OCO3)c(C)o1 the results were D1 mod inactive, M1 antag inactive, WNV protease inh inactive and M1 ag inactive.
COc1cccc(-c2nc(-c3ccccn3)no2)c1 was read as Htt clearance inactive.
`CCc1sc(C(=O)NCc2cc(C)n(C)n2)cc1Br` gave D1 mod inactive, M1 antag inactive, WNV protease inh inactive and M1 ag -5.1.
For CC(=O)N1CCc2cc(S(=O)(=O)NC(CC(C)C)C(=O)Nc3cc(C)ccn3)ccc21 (stereo not given) the results were D1 mod -4, M1 antag inactive, WNV protease inh inactive and M1 ag inactive.
`OC(CNCC(c1ccco1)N1CCCCC1)c1ccccc1` (stereo not given) gave D1 mod inactive, M1 antag inactive, WNV protease inh inactive, M1 ag inactive and Htt clearance inactive.
CC1(C)Cc2nc3sc4c(SCC(=O)NCc5ccccc5)ncnc4c3cc2CO1 was read as Htt clearance inactive.
COc1ccc(-c2nnc3ccc(SCC(=O)N4CCN(c5ccccc5)CC4)nn23)cc1 was read as D1 mod inactive, M1 antag inactive, WNV protease inh inactive and M1 ag 4.4.
Screening CNc1nc(OCC(F)(F)F)nc(N2CCN(C34CC5CC(CC(C5)C3)C4)CC2)n1 returned Htt clearance inactive.
Screening COc1ccc(-c2csc(Cc3nnc4n3CCCCC4)n2)cc1 returned D1 mod inactive, M1 antag 2.3, WNV protease inh inactive, M1 ag inactive and Htt clearance inactive.
For CCOC(=O)N1CCC(c2cc(=O)n3[nH]c(C)c(-c4ccc(F)cc4)c3n2)CC1 the results were D1 mod inactive, M1 antag inactive, WNV protease inh inactive, M1 ag inactive and Htt clearance 82.
`Cc1ccc(C(C(=O)NC(C)(C)C)N(CC2CCCO2)C(=O)Cn2nnc(-c3ccc(C)o3)n2)cc1` (stereo not given) gave D1 mod -4.2, M1 antag inactive, WNV protease inh inactive and M1 ag inactive.
`Cc1ccc(-c2nc3cc(NC(=O)C(C)C)ccc3o2)cc1C` gave D1 mod -3, M1 antag inactive, WNV protease inh inactive, M1 ag inactive and Htt clearance inactive.
`CC(=O)O[C@H]1C[C@@H]2CC[C@@H]3[C@H](CC[C@@]4(C)[C@H]3C[C@H]([N+]3(C)CCCCC3)[C@@H]4OC(C)=O)[C@@]2(C)C[C@@H]1[N+]1(C)CCCCC1` gave D1 mod 17, M1 antag inactive, WNV protease inh inactive and M1 ag inactive.
For CCC(NC(=O)Nc1cc(OC)c(OC)c(OC)c1)(C(F)(F)F)C(F)(F)F the results were D1 mod inactive, M1 antag 2.41, WNV protease inh inactive, M1 ag inactive and Htt clearance inactive.
Screening COc1cccc(N=Cc2ccc(O)cc2O)c1 returned M1 antag inactive, WNV protease inh inactive and M1 ag 2.2.
Screening Cc1cnc(C(=O)Nc2ccccc2-c2nnn(CC(=O)NC3CCCC3)n2)cn1 returned D1 mod inactive, M1 antag inactive, WNV protease inh inactive and M1 ag inactive.
Screening Cc1cc(C)cc(N(CC(=O)NCCSc2ccccn2)S(=O)(=O)c2ccccc2)c1 returned Htt clearance inactive.
O=c1c2c(-c3ccccc3)csc2nc2n1CCC2 was read as D1 mod inactive, M1 antag inactive, WNV protease inh inactive and M1 ag inactive.
`CCC(C)Nc1nc2c(c(=O)n(C)c(=O)n2C)n1Cc1cccc(C)c1` (stereo not given) gave D1 mod inactive, M1 antag 13, WNV protease inh inactive, M1 ag inactive and Htt clearance inactive.
Screening Cc1cc2ncn(S(=O)(=O)N3CCOCC3)c2cc1C returned M1 antag inactive, WNV protease inh inactive, M1 ag inactive and Htt clearance 70.
For CC(C)(C)c1ccc(-c2noc(CCC(N)=O)n2)cc1 the results were D1 mod -3.48, M1 antag inactive, WNV protease inh inactive, M1 ag inactive and Htt clearance inactive.
Cc1ccc(Cn2c(NCCc3ccccc3)nc3c2c(=O)n(C)c(=O)n3C)cc1 was read as D1 mod inactive, M1 antag inactive, WNV protease inh inactive, M1 ag inactive and Htt clearance 71.
For c1cncc(-c2csc(NCc3ccco3)n2)c1 the results were D1 mod inactive, WNV protease inh inactive and Htt clearance inactive.
Screening Cc1ccc(-c2nc(-c3ccccc3)no2)c(Cl)c1 returned D1 mod -8.7, M1 antag inactive, WNV protease inh inactive, M1 ag inactive and Htt clearance inactive.
`Cc1ccc(S(=O)(=O)NCC(=O)N(CC(=O)NC2CCCCC2)CC2CCCO2)cc1` (stereo not given) gave Htt clearance inactive.
Screening O=C(c1ccco1)N1CCN(C(c2ccccc2Cl)c2nnnn2Cc2ccco2)CC1 (stereo not given) returned M1 antag inactive, WNV protease inh inactive and M1 ag 12.
Screening CCCc1cc(NCC2CCCO2)n2c(nc3ccccc32)c1C#N (stereo not given) returned Htt clearance inactive.
Screening Cc1cc(C)c(C)c(/C=C(/C#N)C(N)=S)c1C returned Htt clearance 77.
`CC(NC(=O)CSc1nc2sc3c(c2c(=O)n1-c1ccccc1)CCCC3)c1ccccc1` (stereo not given) gave Htt clearance 91.
For C=CCn1c(SCc2nc(N)nc(N(C)C)n2)nnc1-c1cccnc1 the results were D1 mod -6, M1 antag inactive, WNV protease inh inactive and M1 ag inactive.
`CCn1c(=N)c(C(=O)OC)cc2c(=O)n3ccccc3nc21` gave D1 mod inactive, M1 antag inactive, WNV protease inh inactive and M1 ag 4.81.
Screening CC(C)CCNC(=O)C1CCN(c2nnc(-n3cccc3)s2)CC1 returned Htt clearance inactive.
Screening OCCN1CCN(c2nc(-c3ccccc3)c3cc(Cl)ccc3n2)CC1 returned D1 mod inactive, M1 antag inactive, WNV protease inh inactive, M1 ag inactive and Htt clearance inactive.
Screening N#CC1=C(N)C(C#N)(C#N)[C@H](c2ccoc2)[C@H]2CN(Cc3ccccc3)CC=C12 returned D1 mod inactive, M1 antag inactive, WNV protease inh inactive, M1 ag 26 and Htt clearance inactive.
Screening COc1ccc(C(=O)OCCN2C(=O)c3ccccc3C2=O)cc1OC returned D1 mod 5.69, M1 antag inactive, WNV protease inh inactive and M1 ag inactive.
Screening CN(C)c1oc(-c2ccccc2)nc1C#N returned WNV protease inh inactive and Htt clearance inactive.
For CCC(=O)Nc1ccc2oc(-c3cccc(C)c3)nc2c1 the results were D1 mod -3.4, M1 antag inactive, WNV protease inh inactive, M1 ag inactive and Htt clearance inactive.
CCCc1nccn1S(=O)(=O)c1cc(OC)ccc1OC was read as Htt clearance inactive.
